# From PubChem BioAssay
# The source made the active and inactive calls.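 How the source made its calls, unless noted: active means compound raises GLP1 secretion from the human gut endocrine cells, with no numeric limit stated; inactive means the rest.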
# How the values were obtained:
# [1] = liver-stage malaria parasite growth inhibition, primary screen, cell-based, HepG2, luciferase luminescence, HepG2 viability (AID 624349; in the data active means parasite load remaining mostly below about 12%, no sharp cut-off; inactive means mostly above about 10%;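 further: 100% = mean of DMSO negative control wells on the same plate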); conditions: P. berghei liver stage in HepG2, luciferase luminescence, concentration not given here; parasite load remaining: stronger effect = lower value; viability: measured here: HepG2 viability without parasites
# [2] = stimulators of nuclear beta-catenin in C2C12, primary screen, imaging, WNT3A-conditioned medium, mouse C2C12, NPC library (AID 1117326; in the data active means nuclear beta-catenin stimulation mostly above about 4.2%, no sharp cut-off; inactive means mostly below about 10%); conditions: stronger effect = higher value
# [3] = stimulators of insulin release from INS-1E, primary screen, cell-based, 5 mM glucose, NPC library (AID 1117329;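 active means compound raises insulin release from rat beta cells at 5 mM glucose, no numeric limit stated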); conditions: rat INS-1E insulin secretion, at 10 µM, stronger effect = higher value
# [4] = growth inhibition of GSK3B-pretreated HCT116 cells – cell-based, CellTiter-Glo, 0.2 to 20 µM (AID 1117336;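 active means compounds lowering colon cancer cell viability after pretreatment blocking the GSK3B kinase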); conditions: HCT116 viability after GSK3B inhibitor, at 20 µM, stronger effect = higher value
# [5] = inhibition of endothelial tube formation, primary screen, imaging, VEGF stimulated, CD31 staining, tube area, NPC library (AID 1117340;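 active means compound that reduces growth-factor-driven endothelial tube area in a mixed cell culture, no cutoff stated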); conditions: VEGF-stimulated ADSC/ECFC co-culture, at 10 µM, stronger effect = higher value
# [6] = glucagon-like peptide 1 release enhancers, primary assay, NCI-H716 cell line, NPC library (AID 1117341); conditions: NCI-H716 cells, at 10 µM, stronger effect = higher value
# [7] = HCT116 colon cancer cell growth inhibition, primary screen, CellTiter-Glo luminescence, NPC library (AID 1117342;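 active means compounds that lower survival of HCT116 colon cancer cells in the luminescence readout, no numeric limit stated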); conditions: at 20 µM (top of the series)
# [8] = CellTiter-Glo luminescent readout of SW480 viability loss, NPC library primary (AID 1117343;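 active means compounds that lower viability of the colon cancer cells in the luminescence readout, with no numeric limit stated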); conditions: CellTiter-Glo luminescence; at 20 µM (top of the series) unless noted
# [9] = decreased DLD-1 cellular survival, CellTiter-Glo luminescent readout, NPC compound collection, primary HTS (AID 1117346;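 active means compounds that lower survival of DLD-1 colon cancer cells in the luminescence readout, no cutoff given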); conditions: DLD-1 viability, CellTiter-Glo luminescence; at 20 µM (top of the series)
# [10] = differential killing of epithelial or mesenchymal cells, primary screen, imaging, PC-3E GFP, TEM4-18 mCherry, co-culture (AID 1345086;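 active means compounds killing one labelled cell type while sparing the other, by normalised counts and ratio limits, not self-fluorescent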;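 on all read-outs here: cells exposed to compound for 72 h before imaging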;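 on red/green cell ratio (normalised): normalised mesenchymal count divided by normalised epithelial count so high means epithelial killing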); conditions: imaging cell counts, at 1 µM; for red/green cell ratio (normalised): actives lie on both sides, counts scaled to control wells, 1 = unselective
# [11] = sensitizers of A549 cells to miR-34 induction, primary screen, imaging, A549 dox-inducible miR-34, nuclei and caspase counts (AID 1347080;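 active means compounds whose cell count with miR-34 switched on is under 0.7 times the count with it off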); conditions: A549 miR-34 inducible, Hoechst nuclei count, 48 h
# [12] = viability rescue of complex I mutant cybrids, primary screen, cell-based, galactose medium, ATP luminescence (AID 1645843;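 active means z-score of at least 1.8 in each of two replicates, scored against plate mean and spread of sample wells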;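 further: positive z means more ATP and so rescue of galactose-driven cybrid death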); conditions: complex I mutant cybrid cells, 72 h, stronger effect = higher value
# [13] = molecular target: NAD(+) hydrolase SARM1 (Homo sapiens) (UniProt Q6SZW1); assay: SARM1 TIR NADase inhibitors, cell lysate, NAD-Glo luminescence (AID 1508614;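 active means compound whose remaining NAD level is above about 45 nM, limit read from the data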); conditions: SAM-TIR HEK293T lysate NADase, at 1 µM, stronger effect = higher value
# NAD(+) hydrolase SARM1 (Homo sapiens), sequence (Q6SZW1 whole entry, looked up): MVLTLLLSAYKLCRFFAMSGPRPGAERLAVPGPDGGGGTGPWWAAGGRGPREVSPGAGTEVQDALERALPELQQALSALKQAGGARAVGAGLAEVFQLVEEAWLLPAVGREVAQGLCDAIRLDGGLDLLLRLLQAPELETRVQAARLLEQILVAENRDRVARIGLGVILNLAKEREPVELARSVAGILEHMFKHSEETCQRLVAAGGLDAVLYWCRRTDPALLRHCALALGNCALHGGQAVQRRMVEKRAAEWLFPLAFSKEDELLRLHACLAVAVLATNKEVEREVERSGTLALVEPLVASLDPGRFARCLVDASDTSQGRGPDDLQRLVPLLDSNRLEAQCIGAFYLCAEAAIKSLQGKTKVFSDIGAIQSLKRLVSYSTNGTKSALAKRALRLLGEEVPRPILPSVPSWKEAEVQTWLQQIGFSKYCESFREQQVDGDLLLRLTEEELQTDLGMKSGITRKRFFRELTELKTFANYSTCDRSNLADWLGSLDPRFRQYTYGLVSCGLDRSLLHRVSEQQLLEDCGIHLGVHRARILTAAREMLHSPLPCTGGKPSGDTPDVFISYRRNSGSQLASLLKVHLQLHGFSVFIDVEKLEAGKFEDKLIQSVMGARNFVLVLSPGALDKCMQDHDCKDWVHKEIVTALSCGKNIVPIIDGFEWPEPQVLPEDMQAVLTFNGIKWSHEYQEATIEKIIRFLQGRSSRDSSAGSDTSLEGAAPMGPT
# [14] = measured here: epithelial PC-3E GFP cell survival
# [15] = measured here: mesenchymal TEM4-18 mCherry cell survival
# [16] = stronger effect = lower value, cell number ratio, induced over uninduced
# [17] = measured here: relative caspase fold change +Dox/-Dox
# [18] = measured here: total cells with miR-34 induction, stronger effect = lower value
# [19] = measured here: total cells without miR-34 induction
SMILES,parasite load remaining [1],viability [1] [%],nuclear beta-catenin stimulation ([2]; at 10 µM),"nuclear beta-catenin stimulation ([2]; stimulation, at 2 µM) [%]",insulin secretion stimulation [3],viability decrease [4],tube area decrease [5],GLP1 secretion stimulation [6],inhibition of viability [7],viability decrease (inhibition) [8],viability decrease (inhibition) [9],red/green cell ratio (normalised) [10],"normalised cell number [10, 14]","normalised cell number [10, 15]","fold change [11, 16]","fold change [11, 17]","cell count [11, 18]","cell count [11, 19]",z-score [12],remaining NAD [13]
COc1cc(N)c(Cl)cc1C(=O)NC1CCN(CCCOc2ccc(F)cc2)CC1OC (stereo unspecified),96.4% (inactive),81.1,13% (inactive),3.1,7.5% (inactive),20.6% (inactive),-0.4% (inactive),13.3% (inactive),53.9% (active),66.7% (active),22.4% (inactive),0.95 (inactive),0.93,0.88,0.948 (inactive),1.94,8510,8980,-0.435 (inactive),–
OC1C(O)C(O)C(O)C(O)C1O (stereo unspecified),41.7% (inactive),104,2.8% (inactive),0.4,0.4% (inactive),-3.8% (inactive),3% (inactive),-2.7% (inactive),3.1% (inactive),4.8% (inactive),0.6% (inactive),1.17 (inactive),0.97,1.13,0.895 (inactive),0.941,11600,12900,–,10 nM (inactive)
CC1=C(C/C=C(\C)CCC[C@H](C)CCC[C@H](C)CCCC(C)C)C(=O)c2ccccc2C1=O,21.8% (inactive),93.1,0.3% (inactive),-0.8,-2.6% (inactive),-3.55% (inactive),23.9% (inactive),2.3% (inactive),-10.9% (inactive),-45.3% (inactive),-6.65% (inactive),1.1 (inactive),0.92,1.01,0.94 (inactive),3.52,11600,12300,–,10 nM (inactive)
CC(C)CCCC(C)N (stereo unspecified),30.8% (inactive),90,3.1% (inactive),2,4.9% (inactive),2% (inactive),-9.7% (inactive),0% (inactive),-7.6% (inactive),-47.3% (active),-8.6% (active),1.15 (inactive),0.96,1.1,0.884 (inactive),1.92,11300,12800,–,10 nM (inactive)
